Data on 92 compounds can be found in PubChem BioAssay AID540254 (Southern Research Specialized Biocontainment Screening …, 2011).

Out of some 1,800 compounds screened, fewer than 10 were called active. The rule behind the calls is not given here. Only a sample is shown. Results with a measured potency or affinity are listed apart.

A short description of the experiment: antiviral activity against H1N1 influenza, dose response, cell-based, strain KY180 (AID 540254). Particulars: H1N1 KY180 influenza antiviral cell-based screen; series mostly up to 40 µM.
With `O=C(Nc1nc(-c2ccccn2)cs1)C1COc2ccccc2O1` (configuration not stated), the outcome was inactive.

`CC(=O)N/N=C(\C)c1cccc(NC(=O)c2cccs2)c1`: the compound was classed as inactive.

Consider `O=C(Nc1nc2c(s1)CCCC2)C1COc2ccccc2O1` (configuration not stated), for which the compound was called inactive.

As for `Cn1c(=O)c2[nH]c(NN=Cc3ccc(Br)cc3)nc2n(C)c1=O`, the call was inactive.

Turning to `COc1ccc(C(=O)NC(=S)NNC(=O)c2cnccn2)cc1OC`, the compound was classed as inactive.

Take `COC(=O)c1ccccc1NC1=C/C(=N\S(=O)(=O)c2ccc(C(=O)O)cc2)c2ccccc2C1=O`: the compound was classed as inactive.

With `CCNC(=S)NNC(=O)c1ccccn1`, the outcome was inactive.

For the compound `O=c1c2ccccc2ncn1Cc1ccco1`, the call was inactive.

Regarding `Oc1c(CN2CCCCC2)ccc2cccnc12`, the result was inactive.

Regarding `COCc1cc(C)nc(SCC(=O)Nc2ccc3c(c2)n(C)c(=O)n3C)c1C#N`, the result was inactive.

For `Nc1ccccc1C(=O)NCc1ccc(Cl)cc1`, the result was inactive.

Turning to `Nc1nc(SCc2ccc([N+](=O)[O-])cc2)nc2nc3c(cc12)CCCC3`, the result was inactive.

In the case of `CCN(CC)CCNc1nc2cc(OC)c(OC)cc2c2nc(-c3ccccc3)nn12`, the call was inactive.

Consider `Cc1cc(N(C)N)nc(NC(=O)NS(=O)(=O)c2ccccc2Cl)n1`, for which the compound was classed as inactive.

For the compound `Cn1cc(S(=O)(=O)Nc2ccc(Br)cc2F)c(=O)n(C)c1=O`, the outcome was inactive.

Take `O=C(NCC1CCCO1)C(=O)N/N=C/c1cc(Cl)ccc1O` (configuration not stated): the outcome was inactive.

With `O=C(NCCCN1CCOCC1)C(=O)N/N=C/c1ccccc1O`, the compound was classed as inactive.

On to `Cc1ccc(OCCn2c(C3CC(=O)N(Cc4ccccc4)C3)nc3ccccc32)cc1` (configuration not stated), for which the result was inactive.

With `CCOC(=O)c1cnc(-n2[nH]c(C)c(Cc3ccccc3)c2=O)[nH]c1=O`, the compound was called inactive.

As to `Cc1ccc(C(c2nnnn2Cc2cccs2)N2CCN(Cc3ccc4c(c3)OCO4)CC2)cc1` (configuration not stated), the compound was called inactive.

With `COc1cc(/C=C2\SC(c3ccccc3)=NC2=O)cc(Cl)c1O`, the compound was called inactive.

Turning to `COC(=O)C1CCN(C(=O)Cc2ccc(C)cc2)CC1`, the compound was classed as inactive.

As to `COc1ccc(Cc2nnc(N/N=C/c3ccc(O)cc3)[nH]c2=O)cc1OC`, the compound was called inactive.

`CC1CC(=O)N(C)c2ccc([N+](=O)[O-])cc2N1` (configuration not stated): the call was inactive.

Turning to `O=C(c1cc2ccccc2o1)N1CCCCCC1`, the compound was called inactive.

In the case of `COc1cc(OC)cc(C(=O)NC(=S)NNC(=O)c2cnccn2)c1`, the result was inactive.

`CC1CCCC(C)N1c1nnc(NC(=O)Cn2c(=O)oc3ccccc32)s1` (configuration not stated): the result was inactive.

On to `Fc1ccc(-[n+]2nc(Nc3ccccc3)sc2-c2c(Cl)cccc2Cl)cc1`, for which the outcome was inactive.

With `CC1NC(=O)NC1CCCCCC(=O)Nc1ccc(F)cc1` (configuration not stated), the result was inactive.

Regarding `CCc1nnc(SCC(=O)N2CCc3ccccc32)n1CC`, the result was inactive.

Regarding `O=C(CNCc1ccccn1)Nc1cc(S(=O)(=O)N2CCCCC2)ccc1Cl`, the call was inactive.

For `Cc1nc2sccn2c(=O)c1S(=O)(=O)N1CCN(c2ccc(F)cc2)CC1`, the compound was classed as inactive.

In the case of `O=C1NC(c2ccccn2)Nc2sc3c(c21)CCC3` (configuration not stated), the call was inactive.

For the compound `COc1cccc(/C=N/NC(=O)CCCC(=O)NC2CCCCC2)c1`, the call was inactive.

Consider `CCOC(=O)Cn1c(=O)oc2cc(S(=O)(=O)NCc3ccccn3)ccc21`, for which the call was inactive.

With `COc1cccc(C2c3c(oc4ccc(Cl)cc4c3=O)C(=O)N2c2cc(C)on2)c1OC` (configuration not stated), the result was inactive.

For `CC(/C=N/NC(=O)c1ccc(Cn2cc([N+](=O)[O-])cn2)o1)=C\c1ccccc1`, the outcome was inactive.

With `CCOc1ccc(C(=O)NCCn2cc(SCC(=O)Nc3cc(C)on3)c3ccccc32)cc1`, the outcome was inactive.

Regarding `O=C(N/N=C/c1ccc([N+](=O)[O-])cc1)c1ccccc1OCc1ccccc1`, the call was inactive.

As for `CC(=O)Cc1nsc(NC(=O)c2ccc(-c3cc(C(F)(F)F)ccc3Cl)o2)n1`, the call was inactive.

With `CCCCC(=O)NC(c1ccc(N(C)C)cc1)c1ccc2cccnc2c1O` (configuration not stated), the compound was called inactive.

Regarding `CC(C)COC(=O)c1ccc2c(c1O)C(=O)c1ccccc1C2=O`, the call was inactive.

Take `O=C(CSc1ccccc1)Nc1nnc(/C=C/c2ccccc2)s1`: the compound was called inactive.

For the compound `CCOC(=O)CCSCC(=O)Nc1nnc(C)s1`, the compound was classed as inactive.

On to `COc1ccc(C(CNC(=O)CN2C(=O)NC3(CCCC3)C2=O)N(C)C)cc1` (configuration not stated), for which the result was inactive.

As to `COc1ccc(C(=O)COC(=O)CN2CC(=O)Oc3ccccc32)cc1Br`, the compound was classed as inactive.

Regarding `O=C(NC1CCCC1)C(c1cccnc1)N(C(=O)c1csnn1)c1ccccc1Cl` (configuration not stated), the outcome was inactive.

Take `CCOC(=O)C1=C(C)N(C)C(C)=C(C(=O)OCC)C1c1ccncc1`: the compound was called inactive.

For the compound `O=[N+]([O-])c1ccc(CSc2ccc(-c3ccccn3)nn2)cc1`, the outcome was inactive.

Regarding `O=C(NN=C1CCCCCC1)c1cccs1`, the compound was called inactive.

Regarding `CCOC(=O)C1CCN(c2c(NC3CCCCCCC3)c(=O)c2=O)CC1`, the compound was classed as inactive.

As to `CC(C)C(=O)N(c1cc2sc(=O)oc2c2ccccc12)S(=O)(=O)c1cccs1`, the outcome was inactive.

For the compound `CN1C(=O)/C(=C\c2cc(N=Nc3ccccc3)ccc2O)SC1=S`, the outcome was inactive.

Turning to `CCCC(=O)OC(C(=O)Nc1cc(C(F)(F)F)ccc1Cl)c1ccccc1` (configuration not stated), the result was inactive.

For `Cc1ccccc1-c1nc(CN2CCC(C(=O)N3CCC(C(N)=O)CC3)CC2)c(C)o1`, the compound was classed as inactive.

On to `O=C(O)c1ccc(-n2nnnc2Oc2cccc3cccnc23)cc1`, for which the call was inactive.

In the case of `Cc1ccc(NC(=O)C2CCCN(c3ncccn3)C2)cc1F` (configuration not stated), the call was inactive.

Consider `CN(C)S(=O)(=O)c1cccc(NC(=O)CNCc2ccccn2)c1`, for which the compound was classed as inactive.

As for `COc1ccc(C)cc1NC(=O)CSc1ccc(-c2ccccn2)nn1`, the call was inactive.

With `COc1ccc(N2CCN(CCCNC(=O)c3cc4sccc4n3C)CC2)cc1`, the result was inactive.

As for `COc1ccc(N2CCN(CCCNS(=O)(=O)c3ccc4c(c3)oc(=O)n4C)CC2)cc1`, the compound was called inactive.

For `COc1ccc(N2CCN(C(=O)c3cccc(Cn4cc(Cl)cn4)c3)CC2)cc1`, the outcome was inactive.

With `COc1ccccc1-c1c(C)nn2c(N3CCN(Cc4ccccc4)CC3)cc(C)nc12`, the call was inactive.

On to `Cc1ccc(C)c(N=Nc2nc3ccccc3n2C)c1`, for which the result was inactive.

Consider `NS(=O)(=O)c1ccc(NC(=O)Nc2ccc3c(c2)OCO3)cc1`, for which the compound was called inactive.

In the case of `COc1ccc(/C=N\NC(=O)c2cc(O)c(O)c(O)c2)cc1COc1ccc(C(=O)OCC(C)C)cc1`, the outcome was inactive.

`Cc1ccc(-c2csc(NC(=O)c3cccc(N4C(=O)CCC4=O)c3)n2)o1`: the compound was called inactive.

Take `Cc1cc2cc(CNC(=O)c3ccc(S(=O)(=O)N4CCCC4)cc3)ccc2n1C`: the call was inactive.

Consider `Cc1cc(C)c(NN=c2c(=O)c3ccccc3c2=O)c(C)c1`, for which the result was inactive.

Consider `COCc1cc(=O)[nH]c(Nc2nc3ccc(C)cc3o2)n1`, for which the result was inactive.

As for `O=C(CCCN1C(=O)c2ccccc2C1=O)Nc1sc2c(c1C(=O)NCc1ccco1)CCC2`, the call was inactive.

With `Cc1ccc(-c2nc3ncccn3c2Nc2ccc3c(c2)OCO3)o1`, the outcome was inactive.

As to `O=[N+]([O-])c1cc(/C=N/N/C(=N/c2ccccn2)c2ccccn2)ccc1O`, the compound was called inactive.

In the case of `O=[N+]([O-])c1cc2no[n+]([O-])c2cc1N1CCCCC1`, the result was inactive.

In the case of `CCOc1ccc(C(=O)N/N=C/c2cccc3cccnc23)cc1`, the compound was called inactive.

With `Cc1nc2ccc(S(=O)(=O)Nc3cccc(-c4nc5cccnc5s4)c3C)cc2s1`, the result was inactive.

Take `COc1cc(C2CC(=O)Oc3c(C(CCN4CCCC(C)C4)c4ccc(N(C)C)cc4)c(OC)cc(OC)c32)cc(OC)c1OC` (configuration not stated): the outcome was inactive.

For the compound `CCOc1cc2c(cc1OCC)-n1cccc1C(c1ccc(C(C)C)cc1)NC2` (configuration not stated), the result was inactive.

`Cc1ccccc1NC(=S)N(CCN(C)C)C(C)c1ccccn1` (configuration not stated): the outcome was inactive.

`CSc1cccc(NC(=S)N(CCN(C)C)C(C)c2ccccn2)c1` (configuration not stated): the compound was classed as inactive.

As to `O=C(Cn1cc(SCc2ccc(Cl)cc2)c2ccccc21)N1CCOCC1`, the call was inactive.

With `O=C1C(NS(=O)(=O)c2ccc(Br)cc2)=C(N2CCCCC2)C(=O)c2ccccc21`, the call was inactive.

Consider `CCN(CC)C(=O)CCc1nc2sc3c(c2c(=O)[nH]1)CCCC3`, for which the compound was classed as inactive.

On to `O=C(CN1CCN(Cc2cccc(Cl)c2)C1=O)NCc1ccccn1`, for which the call was inactive.

As to `Cc1ccc(Cl)c(NC(=O)COC(=O)CNS(=O)(=O)/C=C/c2ccccc2)c1Cl`, the outcome was inactive.

For the compound `CC(C)C(=O)N(c1ccc2oc(=O)sc2c1)S(=O)(=O)c1ccccc1`, the compound was classed as inactive.

Regarding `CC(=NNC(=S)N1CCC1)c1ccccn1`, the compound was called inactive.

Regarding `COc1ccccc1C(CCNCc1ccc(N(C)C)cc1)c1ccc(OC(C)C)cc1` (configuration not stated), the compound was called inactive.

For `CSC1=NC(C)(C)CC2(C)Nc3ccccc3N12` (configuration not stated), the result was inactive.

`Cc1cccn2cc(CCNS(=O)(=O)c3ccc4c(c3)OCCO4)nc12`: the compound was classed as inactive.

`Cc1cc(C(=O)N/N=C/c2cc([N+](=O)[O-])ccc2O)c2ccccc2n1`: the result was inactive.

In the case of `CC(C)(C)c1nnc(N/N=C/c2cc(Br)ccc2O)n(N)c1=O`, the call was inactive.
